Experimental data reported in PMC4336329 (PLoS ONE, 2015).
About 14,000 (4.5%) of roughly 310,000 compounds showed an effect of 50% or more. The effect is printed as a negative number. This is one part of a sample in which strong results are shown more often than they occur.

biological target: human ether-à-go-go-related gene (hERG) potassium channel (human, UniProt Q12809); experiment: primary screen, population patch clamp on CHO cells stably expressing hERG; higher = less effect of the substance
Sequence (Q12809 whole entry, looked up): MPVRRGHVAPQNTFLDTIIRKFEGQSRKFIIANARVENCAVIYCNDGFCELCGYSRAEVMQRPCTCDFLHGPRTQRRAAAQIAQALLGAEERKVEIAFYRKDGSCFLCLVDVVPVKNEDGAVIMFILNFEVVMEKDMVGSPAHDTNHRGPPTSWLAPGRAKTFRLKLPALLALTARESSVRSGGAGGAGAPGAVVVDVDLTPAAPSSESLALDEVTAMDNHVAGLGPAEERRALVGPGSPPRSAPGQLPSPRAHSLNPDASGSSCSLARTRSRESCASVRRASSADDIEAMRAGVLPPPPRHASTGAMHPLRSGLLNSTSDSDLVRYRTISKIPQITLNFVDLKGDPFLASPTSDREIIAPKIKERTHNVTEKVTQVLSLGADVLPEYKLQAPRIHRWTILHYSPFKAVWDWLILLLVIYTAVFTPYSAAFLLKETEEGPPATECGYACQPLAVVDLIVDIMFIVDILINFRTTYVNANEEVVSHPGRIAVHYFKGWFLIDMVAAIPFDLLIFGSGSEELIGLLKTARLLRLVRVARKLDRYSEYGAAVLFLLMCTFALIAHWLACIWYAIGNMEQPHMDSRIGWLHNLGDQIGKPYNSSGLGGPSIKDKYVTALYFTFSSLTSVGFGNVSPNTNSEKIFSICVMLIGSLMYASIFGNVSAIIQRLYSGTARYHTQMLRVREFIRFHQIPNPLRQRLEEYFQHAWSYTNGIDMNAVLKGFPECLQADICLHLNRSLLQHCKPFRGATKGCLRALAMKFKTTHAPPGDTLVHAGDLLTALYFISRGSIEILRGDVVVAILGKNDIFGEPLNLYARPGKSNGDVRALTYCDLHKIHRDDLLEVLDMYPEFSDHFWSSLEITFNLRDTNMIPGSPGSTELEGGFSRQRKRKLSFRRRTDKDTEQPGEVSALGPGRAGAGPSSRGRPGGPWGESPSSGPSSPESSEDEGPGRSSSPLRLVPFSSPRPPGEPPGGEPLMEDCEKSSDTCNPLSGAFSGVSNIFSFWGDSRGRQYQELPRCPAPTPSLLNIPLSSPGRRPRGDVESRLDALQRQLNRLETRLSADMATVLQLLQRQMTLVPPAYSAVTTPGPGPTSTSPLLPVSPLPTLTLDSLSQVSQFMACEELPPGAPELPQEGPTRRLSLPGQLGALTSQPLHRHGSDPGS
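Note: peak tail current of the secondary pulse compared with the same well before compound.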

| SMILES | hERG current change (%, negative = inhibition) at 10uM |
| --- | --- |
| CN(C)C=O.NS(=O)(=O)c1cccc(NC(=O)CSc2nc3nc(-c4cccs4)cc(C(F)(F)F)c3c(=O)[nH]2)c1 | 7.85% |
| Br.CCCn1c(=N)n(CC(=O)OCC)c2ccccc21 | -4.66% |
| O=C(/C=C/c1ccc(Br)cc1)NC(=S)N1C[C@H]2C[C@H](C1)c1cccc(=O)n1C2 | -57.9% |
| CCOC(=O)C1=C(CC)OC(N)=C(C#N)C1c1ccsc1 (centres unmarked) | 1.69% |
| CC(Oc1ccc(Br)cc1)C(=O)Nc1ccc(S(=O)(=O)N(C)C2CCN(C)CC2)cc1 (centres unmarked) | -26.7% |
| O=C(NC1CCCCC1)N1CCN(c2ccccc2)CC1 | -0.0694% |
| CCCCCCn1c(CN2CCCCC2)nc2c1c(=O)n(C)c(=O)n2C | -35.7% |
| N#Cc1cccc(S(=O)(=O)Nc2c(NC3CCCCC3)c3ccccc3oc2=O)c1 | -53.9% |
| CN(C)S(=O)(=O)N1CCc2ccc(NC(=O)c3ccc(C(F)(F)F)cc3)cc2C1 | 25.4% |
| Cc1ccc(CCNS(=O)(=O)c2cc3c(cc2C)n(C)c(=O)c(=O)n3C)cc1 | -30.8% |
| COc1cc2cc(CCCOC(=O)c3ccc(F)cc3)oc(=O)c2cc1OC | -29.5% |
| CCOC(=O)c1cc2c(=O)n3ccccc3nc2n(Cc2ccco2)c1=NC(=O)c1cccc(OC)c1 | -43.8% |
| CCN(CC)CCOC(=O)c1ccc(NC(=O)c2ccc(Cl)c(S(=O)(=O)N3CCCCCC3)c2)cc1.Cl | 13.7% |
| O=C(N/C(=C/c1ccco1)C(=O)N1CCCCCC1)c1ccccc1 | 13.2% |
| C/C(=C1\SC(N2CCOCC2)=NC1=O)c1ccccc1 | -12.5% |
| c1cncc(CNc2ncnc3sc4c(c23)CCCC4)c1 | -78% |
| C=CCOc1ccc(CNn2cn[nH]c2=S)cc1OCC | 12.7% |
| COc1ccc(-n2nc(C(=O)NCC(=O)NCc3ccc(F)cc3)c3ccccc3c2=O)cc1 | -12.1% |
| COc1ccc(N2CCN(C(c3ccc4ncccc4c3)c3nnnn3C(C)(C)C)CC2)cc1 (centres unmarked) | -52.1% |
| CC(=O)c1cc(CN2C(=O)CCC2=O)cs1 | 5.27% |
| CCCn1ncc([C@@H]2C[C@H]3CN(Cc4cccc(Cl)c4)C(=O)[C@]34CCCN24)c1C | -43.6% |

| SMILES | hERG current change (%, negative = inhibition) at 10uM |
| --- | --- |
| COCCN(CCOC)C(=O)c1ccc(CSc2nc3ccccc3s2)cc1 | -21.8% |
| CC(C)NC(=O)CCS(=O)(=O)c1ccc(Br)s1 | 16.1% |
| CN(C)c1cccc(C(=O)N2CCCC(C(=O)c3cc(F)ccc3F)C2)c1 (centres unmarked) | 0.21% |
| COc1ccc(-c2c3c(=O)n(C)c(=O)n(C)c3cn2Cc2cccnc2)cc1 | 4.55% |
| COc1ccccc1C(CC(N)=O)c1ccco1 (centres unmarked) | 10.1% |
| CNC(=S)NNC(=O)c1cc(C(C)(C)C)nn1Cc1ccc(F)cc1 | 14.6% |
| Cc1cccc(NC(=O)c2sc(NC(=O)c3ccco3)c(C#N)c2C)c1C | 5.79% |
| Cc1nc2ccccc2c(=O)n1NC(=O)c1cccc(Cl)c1 | 13% |
| COc1ccc(C)cc1NC(=O)CCN1CCN(c2ccccc2)CC1 | -10.3% |
| CCC(C)(NC(=O)Cc1c[nH]c2ccccc12)C(=O)NC1CCCCC1 (centres unmarked) | 2.32% |
| O=C(N/N=C/c1c(O)ccc2ccccc12)c1cccnc1 | 7.7% |
| Cc1ccc(C(=O)NCCNS(=O)(=O)c2ccccc2)cn1 | 12.7% |
| CCCCN(CCCC)CCNC(=O)c1cn(C)c2ccc(S(=O)(=O)N(C)C3CCCCC3)cc2c1=O | -76.7% |
| COc1ccc(-c2nc3oc4cc(OC)ccc4c(=O)c3c(=O)n2Cc2ccco2)cc1 | -27.5% |
| COCCN=C1Sc2nc3ccc(C)cc3cc2CN1Cc1cccs1 | -11.1% |
| COc1ccc(C(=O)N2CCN(CCNC(=O)C(=O)Nc3ccc(F)cc3)CC2)cc1OC | -61.5% |
| CCOC(=O)C1CCCN(C(=O)c2sc3nc(C)nc(N4CCOCC4)c3c2C)C1 (centres unmarked) | -3.42% |
| COc1cc(/C=C/C(=O)NC(C)C2CC3CCC2C3)cc(OC)c1OC (centres unmarked) | 10.6% |
| O=C1c2ccccc2C2NC(=O)C3(CCCCC3)N12 (centres unmarked) | 7.54% |
| CCOC(=O)N1CCN(Cc2nc(-c3ccccc3)no2)CC1 | 2% |
| CCOC(=O)C1CCCN(Cc2nc(N)nc(Nc3ccccc3)n2)C1 (centres unmarked) | -71.2% |

| SMILES | hERG current change (%, negative = inhibition) at 10uM |
| --- | --- |
| CCCCN1C(=O)C(=O)N(CC(=O)Nc2cc(S(=O)(=O)N(C)C)ccc2C)C1=O | 6.6% |
| COc1ccc(C(=O)N2CCN(c3c(C)cccc3C)CC2)cc1OC | -68.8% |
| Nc1ncnc(Nc2cccc(C(F)(F)F)c2)n1 | -5.45% |
| O=C(NCCNC(=O)c1ccc(F)cc1)c1ccc(F)cc1 | 0.397% |
| Cc1cc(Cl)ccc1N(CC(=O)NCc1ccccc1)S(C)(=O)=O | -1.12% |
| CC(C)c1ccc(NC(=O)C2CCN(C(=O)[C@@H]3Cc4ccccc4CN3)CC2)cc1 | -67.4% |
| CCOC(=O)C(CC)(CCC(=O)O)c1csc(Nc2ccc(C)cc2)n1 (centres unmarked) | 16.5% |
| Nc1nnnn1CC(=O)N/N=C/c1ccc(-c2cccc(Cl)c2)o1 | 8.79% |
| O=C(CN1C(=O)COc2ccccc21)c1cccc(Cl)c1 | -14.4% |
| CCOc1ccc2nc(NC(=O)CN3CCC(n4nnc5cc(F)ccc54)CC3)sc2c1 | -40.1% |
| COc1cccc(C2=NNC(=NCc3ccccc3)SC2)c1 | -42.6% |
| COC(=O)CCC(=O)c1oc2ccc(OC)cc2c1N | 4.41% |
| Cc1cc(C)n(C(=O)COc2ccccc2C)n1 | -3.33% |
| CCC1(CC)NC(=O)N(CC(=O)OCC(=O)c2ccccc2OC)C1=O | 0.647% |
| O=C(NCC1CCCO1)c1ccc2c(=O)n(CCc3ccccc3)c(=O)[nH]c2c1 (centres unmarked) | 7.98% |
| O=C(COc1ccc(Cl)cc1Cl)Nc1ccc(CN2CCCCC2)cc1 | -67.9% |
| COc1cc(Br)c(C2C(C#N)=C(N)Oc3n[nH]c(-c4cccnc4)c32)cc1OC (centres unmarked) | 6.8% |
| Cc1cccc(NC(=O)c2nc[nH]c2C(=O)N2CCC(C)CC2)c1 | 1.29% |
| Cc1ccc(CNC(=O)c2cc(-c3ccccc3)nn2CC2CC(c3cccc([N+](=O)[O-])c3)=NO2)cc1 (centres unmarked) | -8.09% |
| COC(=O)C1=NN(c2ccc(OC)cc2)C2C(=O)N(c3ccccc3OC)C(=O)C12 (centres unmarked) | 10.7% |
| CC12CC3(C)CC(C)(C1)CC(C(=O)NC(=S)NC(C)(C)C)(C2)C3 | 13.3% |

| SMILES | hERG current change (%, negative = inhibition) at 10uM |
| --- | --- |
| COc1cccc(-c2c(C(=O)N/N=C/c3ccoc3)nnn2-c2nonc2N)c1 | -9.92% |
| Cc1cc(=O)[nH]c(/N=C(\N)Nc2cccc3ccccc23)n1 | 11.5% |
| CCN(CC)S(=O)(=O)c1ccc(C)c(NC(=S)NNC(=O)C2CC2)c1 | 11.1% |
| COc1ccc(S(=O)(=O)Nc2c(NC3CCCCC3)c3ccccc3oc2=O)cc1OC | -6.99% |
| Cc1cccnc1NC(=O)c1cccc(S(=O)(=O)N2CCCC2)c1 | -8.13% |
| O=C(NCCCN1CCOCC1)c1sc2ccccc2c1Cl | -9.81% |
| Cc1ccc(C(C(=O)NCc2ccc(F)cc2)N(C(=O)c2csnn2)C2CC2)o1 (centres unmarked) | -56.7% |
| CCCn1nc(C(=O)NCc2ccc3c(c2)OCO3)c2ccccc2c1=O | 1.89% |
| C=CCSc1nnc(C)c(/C=C/Nc2ccc(Cl)cc2)n1 | -9.44% |
| O=C(CNC(=O)c1ccccc1F)OCc1nc2ccccc2s1 | 20.6% |
| CCOc1cccc(OCCOCCN(C)C)c1.O=C(O)C(=O)O | 0.719% |
| COC(=O)[C@H](CCSC)NC(=O)Nc1ccc(C)cc1 | 11.6% |
| COc1ccc2c(CC(=O)Nc3cccc(S(=O)(=O)N4CCOCC4)c3)coc2c1 | -32.4% |
| N#CCCN1CCN(Cc2cc(-c3ccccc3)ccc2O)CC1 | -48.8% |
| COc1cccc(C(=O)COc2ccc3c(C)cc(=O)oc3c2)c1 | -70.8% |
| COc1ccc(C2CC(=O)C=C(NCc3ccc4c(c3)OCO4)C2)cc1 (centres unmarked) | -73.1% |
| O=C(N/C(=C/c1cccc([N+](=O)[O-])c1)C(=O)N1CCCCC1)c1cccs1 | -7.23% |
| Br.CCn1c(=N)n(CC(=O)c2ccc(Br)s2)c2ccccc21 | -69.3% |
| Cc1oc2c(c(C)cc3oc(=O)c(CC(=O)NCCCN4CCCC4=O)c(C)c32)c1C | -0.519% |
| CCCc1cc(=O)oc2cc(C)cc(OC(C)C(=O)NCC(O)c3ccccc3)c12 (centres unmarked) | 7.42% |
